# Source: the supplement of paper PMC4466140
# Biological target: ScBbc1
# Test: SPOT peptide array binding signal intensity (averaged, normalized) (arbitrary units (background-subtracted, floor 0; scale differs between SH3 domains)); higher = stronger binding of the SH3 domain to the peptide
# How it was run: (§1)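 Four yeast species supplied the SH3 domains, which were expressed as GST fusions in E. coli BL21(DE3) and purified on glutathione Sepharose. Incubation with cellulose membranes carrying synthetic 15-mer peptides, cysteines exchanged for serines, ran overnight at 4°C at 10 μg/ml in TBS-based blocking buffer. Binding signal is reported as normalized, background-subtracted spot intensity averaged over replicates, in arbitrary units not shared between domains.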
row,Binder,SPOT peptide array binding signal intensity
1,HVRRSILALPLGVLL,≤ 0

# Biological target: ScBem1-D1
# Test: as above
# How it was run: as §1
row,Binder,SPOT peptide array binding signal intensity
1,HVRRSILALPLGVLL,10

# Biological target: ScBzz1-D1
# Test: as above
# How it was run: as §1
row,Binder,SPOT peptide array binding signal intensity
1,HVRRSILALPLGVLL,12.5

# Biological target: ScBzz1-D2
# Test: as above
# How it was run: as §1
row,Binder,SPOT peptide array binding signal intensity
1,HVRRSILALPLGVLL,3.5

# Biological target: ScCyk3
# Test: as above
# How it was run: as §1
row,Binder,SPOT peptide array binding signal intensity
1,HVRRSILALPLGVLL,56

# Biological target: ScFus1
# Test: as above
# How it was run: as §1
row,Binder,SPOT peptide array binding signal intensity
1,HVRRSILALPLGVLL,522

# Biological target: ScHof1
# Test: as above
# How it was run: as §1
row,Binder,SPOT peptide array binding signal intensity
1,HVRRSILALPLGVLL,1.5

# Biological target: ScHse1
# Test: as above
# How it was run: as §1
row,Binder,SPOT peptide array binding signal intensity
1,HVRRSILALPLGVLL,772

# Biological target: ScLsb1
# Test: as above
# How it was run: as §1
row,Binder,SPOT peptide array binding signal intensity
1,HVRRSILALPLGVLL,5.5

# Biological target: ScLsb2
# Test: as above
# How it was run: as §1
row,Binder,SPOT peptide array binding signal intensity
1,HVRRSILALPLGVLL,≤ 0

# Biological target: ScLsb3
# Test: as above
# How it was run: as §1
row,Binder,SPOT peptide array binding signal intensity
1,HVRRSILALPLGVLL,182

# Biological target: ScLsb4
# Test: as above
# How it was run: as §1
row,Binder,SPOT peptide array binding signal intensity
1,HVRRSILALPLGVLL,15.5

# Biological target: ScMyo3
# Test: as above
# How it was run: as §1
row,Binder,SPOT peptide array binding signal intensity
1,HVRRSILALPLGVLL,≤ 0

# Biological target: ScMyo5
# Test: as above
# How it was run: as §1
row,Binder,SPOT peptide array binding signal intensity
1,HVRRSILALPLGVLL,≤ 0

# Biological target: ScNbp2
# Test: as above
# How it was run: as §1
row,Binder,SPOT peptide array binding signal intensity
1,HVRRSILALPLGVLL,114

# Biological target: ScPex13
# Test: as above
# How it was run: as §1
row,Binder,SPOT peptide array binding signal intensity
1,HVRRSILALPLGVLL,≤ 0

# Biological target: ScRvs167
# Test: as above
# How it was run: as §1
row,Binder,SPOT peptide array binding signal intensity
1,HVRRSILALPLGVLL,22.2

# Biological target: ScSho1
# Test: as above
# How it was run: as §1
row,Binder,SPOT peptide array binding signal intensity
1,HVRRSILALPLGVLL,1000

# Biological target: ScSla1-D1-D2
# Test: as above
# How it was run: as §1
row,Binder,SPOT peptide array binding signal intensity
1,HVRRSILALPLGVLL,5

# Biological target: ScSla1-D3
# Test: as above
# How it was run: as §1
row,Binder,SPOT peptide array binding signal intensity
1,HVRRSILALPLGVLL,2

# Biological target: SpAbp1-D1
# Test: as above
# How it was run: as §1
row,Binder,SPOT peptide array binding signal intensity
1,HVRRSILALPLGVLL,124

# Biological target: SpBbc1
# Test: as above
# How it was run: as §1
row,Binder,SPOT peptide array binding signal intensity
1,HVRRSILALPLGVLL,2

# Biological target: SpBzz1-D1
# Test: as above
# How it was run: as §1
row,Binder,SPOT peptide array binding signal intensity
1,HVRRSILALPLGVLL,30

# Biological target: SpBzz1-D2
# Test: as above
# How it was run: as §1
row,Binder,SPOT peptide array binding signal intensity
1,HVRRSILALPLGVLL,≤ 0

# Biological target: SpCyk3
# Test: as above
# How it was run: as §1
row,Binder,SPOT peptide array binding signal intensity
1,HVRRSILALPLGVLL,3

# Biological target: SpHof1
# Test: as above
# How it was run: as §1
row,Binder,SPOT peptide array binding signal intensity
1,HVRRSILALPLGVLL,49

# Biological target: SpHof1-2
# Test: as above
# How it was run: as §1
row,Binder,SPOT peptide array binding signal intensity
1,HVRRSILALPLGVLL,8.5

# Biological target: SpHof1-3
# Test: as above
# How it was run: as §1
row,Binder,SPOT peptide array binding signal intensity
1,HVRRSILALPLGVLL,180

# Biological target: SpHse1
# Test: as above
# How it was run: as §1
row,Binder,SPOT peptide array binding signal intensity
1,HVRRSILALPLGVLL,508

# Biological target: SpLsb1
# Test: as above
# How it was run: as §1
row,Binder,SPOT peptide array binding signal intensity
1,HVRRSILALPLGVLL,2

# Biological target: SpLsb4
# Test: as above
# How it was run: as §1
row,Binder,SPOT peptide array binding signal intensity
1,HVRRSILALPLGVLL,73.5

# Biological target: SpMyo1
# Test: as above
# How it was run: as §1
row,Binder,SPOT peptide array binding signal intensity
1,HVRRSILALPLGVLL,2.5

# Biological target: SpNbp2
# Test: as above
# How it was run: as §1
row,Binder,SPOT peptide array binding signal intensity
1,HVRRSILALPLGVLL,194

# Biological target: SpPex13
# Test: as above
# How it was run: as §1
row,Binder,SPOT peptide array binding signal intensity
1,HVRRSILALPLGVLL,≤ 0

# Biological target: SpRvs167
# Test: as above
# How it was run: as §1
row,Binder,SPOT peptide array binding signal intensity
1,HVRRSILALPLGVLL,9.83

# Biological target: SpSla1-D1-D2
# Test: as above
# How it was run: as §1
row,Binder,SPOT peptide array binding signal intensity
1,HVRRSILALPLGVLL,2

# Biological target: SpSla1-D3
# Test: as above
# How it was run: as §1
row,Binder,SPOT peptide array binding signal intensity
1,HVRRSILALPLGVLL,1
